Screening data deposited in PubChem BioAssay by Broad Institute.
aSyn UTR act: Activators working through SNCA 5'UTR binding (MLPCN); activity score, % (tested at 7.5 µM), hits read low; alpha-synuclein 5'UTR reporter, activators screen; 300,000 tested, 7.1% active; AID 1814; in the data active = activity score below about -60%
* hit, by the source's call. Not all results are given here.

SMILES	aSyn UTR act
Nc1nc(-c2ccccc2)cs1	-97.5*
O=C(/C=C/c1cccs1)Nc1nccs1	-97.1*
O=C(/C=C/c1ccccc1)NCCOc1ccccc1	-64.1*
Cc1cccc(NC(=O)/C=C/c2cccs2)n1	-108.5*
CCOC(=O)/C=C/c1ccc2oc3ccccc3c(=O)c2c1	-190.9*
COc1ccc(-n2ncc3c(SCC(=O)N4CCN(c5ccccc5OC)CC4)ncnc32)cc1	-74.0*
C=C(C)CNC(=S)Nc1nc2c(cc1C(=O)OCC)CCCC2	-105.4*
CSc1ccc(/C=N/NC(=O)c2ccccc2Cl)cc1	-109.2*
CCc1nnc(NC(=O)C=C(C)C)s1	-140.2*
Cc1cc(C)nc(Nc2ccc(N3CCCC3)cc2)n1	-65.3*
Cc1cccc(NC(=O)CSc2nnc(-c3ccccc3C)o2)c1	-93.5*
O=Cc1cc2ccccc2nc1SCc1ccc(Cl)cc1	95.2
CCOC(=O)c1cc(C)n(CCc2ccccc2)c1C	-68.8*
Cc1oc2c(c1C(=O)N1CCC(C)CC1)C(=O)c1ccccc1C2=O	83.4
CC1=NN(c2ccccc2)C(=O)C1C(=O)C(=O)Nc1ccc(F)cc1 (stereo unspecified)	-167.6*
C/C(=N\NC(=O)c1c(Br)c(C)nn1C)c1ccc(NC(=O)c2ccoc2C)cc1	-106.1*
N/C(=N/OC(=O)c1ccccc1Cl)c1ncc([N+](=O)[O-])s1	-80.4*
Cc1ccc2nc(/C=C/c3cccc(F)c3)ccc2c1	-172.2*
CSc1ncccc1C(=O)OCc1ccccc1F	-62.4*
COc1ccc(C(=O)Nc2ccccc2C(=O)N/N=C/c2cccc3ccccc23)cc1	-169.1*
CCn1cc(/C=C/C(=O)c2ccc(O)cc2)c(C)n1	-105.0*
CC(C)NC(=S)N/N=C/c1ccc(N2CCOCC2)cc1	-87.5*
CC(=O)C1=C(C)NC(SCC(=O)c2cc(Cl)ccc2Cl)=C(C#N)C1c1ccco1 (stereo unspecified)	-129.6*
COc1ccc2nc(Nc3nc(C)c(C(C)=O)s3)sc2c1	-186.3*
CC1=NN(C(N)=S)C(=O)C1N=Nc1ccc(Br)cc1 (stereo unspecified)	-114.5*
SMILES	aSyn UTR act
Cc1cc2sc3nc(=O)n(-c4ccccc4)c(=O)n3c2cc1C	-159.7*
O=C(Nc1nc2ccc(F)cc2s1)C1CCN(S(=O)(=O)c2cc([N+](=O)[O-])ccc2Cl)CC1	-197.2*
O=C(NCc1ccco1)c1cc(-c2ccc(F)cc2)on1	-198.2*
CN(Cc1cnc2nc(N)nc(N)c2n1)c1ccc(C(=O)N[C@@H](CCC(=O)O)C(=O)O)cc1	77.5
CN1CCN(C(=S)c2ccc(-c3cccc([N+](=O)[O-])c3)o2)CC1	-170.8*
COc1ccc2oc(=O)c(C(=O)NC3CCCCCC3)cc2c1	-173.6*
C/C(Cl)=C\Cn1c(O)c(N=NC(N)=S)c2cc(Br)ccc21	70.1
COc1cccc(/C=N/Nc2ncnc3scc(-c4ccccc4)c23)c1O	60.7
O=C(Nc1ccc2c(c1)nc1n2CCOC1)c1ccco1	-66.2*
C=CCNc1ncnc2c1[nH]c1ccc(Cl)cc12	-196.7*
Fc1ccc(-c2cnn3c(-c4ccncc4)ccnc23)cc1	-69.4*
CN(c1ccc(C(=O)NCCSCc2ccco2)cc1)S(C)(=O)=O	-75.9*
Cc1ccc(NC(=O)CSc2ncc3ccccn23)cc1	-67.4*
O=C1C(Cl)=C(NCCN2CCCCC2)C(=O)c2ccccc21	54.0
Cc1ccc(C2=NCN(c3ccc(C(=O)O)cc3)C(=S)N2)cc1	-116.5*
CCN1CCN(Cc2ccc(NC(=O)c3cc(NC(=O)c4cncc(-c5cccs5)c4)cc(OC)c3)cc2C(F)(F)F)CC1	108.8
CCc1ccc(NC(=O)c2cc(C(C)C)on2)cc1	-102.5*
c1ccc(OCc2cc(-c3ccccc3)no2)cc1	-169.4*
Nc1c(Br)cc2oc(-c3ccccc3)nc2c1Br	-178.8*
O=C(Nc1nccs1)c1ccccc1N=Cc1ccccc1	-84.1*
O=c1[nH]c(COc2ccc(Cl)cc2Br)nc2ccccc12	-123.1*
CCOC(=O)c1cnn(-c2ccccn2)c1N	-115.8*
Cc1ccc(SC(C)c2nc(-c3ccccc3)no2)cc1 (stereo unspecified)	-97.6*
O=C(NCCC1=CCCCC1)NC12CC3CC(CC(C3)C1)C2	-117.8*
O=C(Nc1nc2c(s1)CN(Cc1ccccc1)CC2)c1c(F)cccc1F	-82.1*
SMILES	aSyn UTR act
COc1ccc(OCc2cc(C(=O)N(C)C(C)c3ccon3)no2)c(Cl)c1 (stereo unspecified)	-114.8*
Fc1ccc(-c2ccc(CNCc3ccccn3)o2)cc1	-91.2*
Cc1ccc(C(=O)NCCn2cc(SCC(=O)Nc3cc(C)on3)c3ccccc32)cc1	-77.7*
CSc1ccc(/C=N/N2CCN(C)CC2)cc1	-94.8*
CCc1ccc(/C(C)=N\Nc2ccc([N+](=O)[O-])cc2)cc1	-137.3*
CCc1ccc2[nH]c(C(=O)Nc3ccc(C)c(F)c3)cc2c1	-109.1*
Nc1c(C(=O)Nc2ccc3c(c2)OCCO3)nnn1Cc1ccccc1Cl	-205.0*
Cc1c(C)n(CCO)c2ncnc(Nc3ccc(F)cc3)c12	-64.0*
Cc1cc(C2=NNC(=NCCc3ccccc3)SC2)c(C)n1CC1CCCO1 (stereo unspecified)	-147.4*
COc1cccc2oc3ccc(C#CC4(N)CCCCC4)cc3c(=O)c12	-62.3*
CCc1nnc(NC(=O)C2Cc3ccccc3CN2S(=O)(=O)c2cccs2)s1 (stereo unspecified)	-105.4*
Cc1ccc(NC(=O)CC2SCCNC2=O)cc1Cl (stereo unspecified)	-142.8*
Clc1ccc2nc(-c3ccc(Cl)nc3)[nH]c2c1	-293.5*
CCOC(=O)C1CCN(C(=O)/C=C/c2ccc3c(c2)OCO3)CC1	-74.0*
CC1=NN(c2ccccc2)C(=O)/C1=C/c1cc2cc(C)ccc2nc1N1CCCCC1	-106.7*
CCN(CC)CCCNC(=S)N1CCN(c2nc(-c3ccc(F)cc3)cs2)CC1	132.8
COc1ccc(-c2nnc(SCc3nc4ccccc4c(=O)[nH]3)o2)cc1	-69.7*
COc1ccc2nc(NC(=O)Cc3cccs3)sc2c1	-131.8*
Cc1cccc(OCc2nc3ccccc3c(=O)n2N)c1	-71.4*
Cc1ccc(NC(=O)c2cc(N(C)C)ccc2[P+](=O)O)cc1	-154.5*
c1ccc(CC2CCN(C3=Nc4cccc5cccc3c45)CC2)cc1	-95.5*
COc1ccccc1-n1cnc(N)c1C(=O)c1ccccc1	-152.8*
COCCN1C(=O)/C(=C/c2ccc(N3CCCC3)cc2)SC1=S	-85.4*
COc1cc(N/N=C(\C)c2ccc(N)cc2)nc(-c2ccccc2)n1	-62.3*
COc1ccc(NC(=O)c2ccc3ccccc3c2OC)cc1	-214.8*
SMILES	aSyn UTR act
Cc1cccc(CS(=O)(=O)c2ncc(Cl)c(C(=O)NCc3ccccc3)n2)c1	63.8
NS(=O)(=O)c1ccc(N/C=C\C(=O)c2cccc3ccccc23)cc1	-65.3*
Cc1ccc(OCCn2c(=O)sc3ccccc32)cc1	-115.3*
Cc1cc(NC(=O)NC(=O)c2ccccc2F)no1	-108.5*
Cc1ccsc1/C=N/NC(=O)c1ccccn1	-151.1*
Cc1ccc2nc(NC(=O)CN3C(=O)NC4(CCCCC4)C3=O)sc2c1	-82.4*
CC(=O)N/N=C\c1ccccc1OC/C=C/c1ccccc1	-128.4*
Cc1ccc(-c2nnc(-c3cccc(NC(=O)c4cccs4)c3)o2)cc1	-94.0*
Cc1cccc(C)c1N1CCN(C(=O)Nc2ccc3c(c2)OCCO3)CC1	-73.7*
CCCCCc1ccc(-c2nnc(N)s2)cc1	-97.7*
Cn1c(CN2CCCCC2)nc2cc(NC(=O)c3cccc(Br)c3)ccc21	-98.8*
CCSc1nc2ccccc2n1C(=O)/C=C\c1ccc(OC)c(OC)c1	-112.1*
COc1ccccc1NC(=O)/C=C\c1ccco1	-83.8*
CS(=O)(=O)NNC(=O)Cn1nnc(-c2ccc(OCc3ccccc3Cl)cc2)n1	-106.7*
COc1cc(C2C3=C(Nc4ncnn42)c2ccccc2CC3)cc(OC)c1OC (stereo unspecified)	82.6
